Assay outcomes as filed in PubChem.
Sampled rows, rich in hits. Any-hit rate of the full collection: about 3.9%.
Mtb FBA inh: inhibits M. tuberculosis FBA enzyme | P9WQA3 | purified M. tuberculosis FBA, fluorescence read-out | inhibition, % at 1 µM | 360,000 compounds, 2.3% hits | AID 588726; in the data active = inhibition above about 27%;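 also: 0% = vehicle and 100% = reference inhibitor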
Target sequence (P9WQA3 whole entry, looked up): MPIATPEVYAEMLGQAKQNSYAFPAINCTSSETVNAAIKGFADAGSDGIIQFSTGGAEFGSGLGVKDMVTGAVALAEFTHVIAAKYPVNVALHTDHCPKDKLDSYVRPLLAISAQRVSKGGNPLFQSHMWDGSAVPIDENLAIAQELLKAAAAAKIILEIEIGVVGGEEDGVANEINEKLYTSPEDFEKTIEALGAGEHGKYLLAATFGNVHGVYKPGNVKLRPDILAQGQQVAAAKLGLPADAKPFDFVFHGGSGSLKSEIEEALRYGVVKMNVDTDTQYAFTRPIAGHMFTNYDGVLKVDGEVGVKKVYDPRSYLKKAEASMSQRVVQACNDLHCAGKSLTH
BH1578 lux ind: induces V. cholerae light production without autoinducers | activation, % at 18.7 µM | AID 588436 | V. cholerae BH1578 lux reporter, luminescence, 6 h | 350,000 compounds, 0.16% hits; in the data active = activation mostly above about 9.7%, no sharp cut-off
GDH-TPI inh: GDH-TPI coupled enzyme inhibition counter-screen | GDH-TPI coupled enzyme counterscreen, NADH absorbance | inhibition, % at 4.8 µM | AID 588335 | 360,000 compounds, 1.2% hits; in the data active = inhibition above about 30%;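 also: 0% = DMSO wells and 100% = wells lacking the enzyme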
PrPC TRFRET: reduces human prion protein on the cell surface; inhibition, % at 13.8 µM; AID 720596; cell surface PrPC, TR-FRET read-out; P04156; 370,000 compounds, 0.43% hits; in the data active = inhibition above about 24%; also: 0% = median of the test wells and 100% = reference compound wells
SARS 3CLpro inh: SARS-CoV 3CLpro protease inhibition; P0C6X7; recombinant SARS-CoV 3CLpro, quenched FRET peptide cleavage; inhibition, % at 6 µM; 290,000 compounds, 0.14% hits; in the data active = inhibition above about 12%
Active calls of the source: *; i = inactive; / = not tested or not shown; + = active, no number.

SMILES	Mtb FBA inh	BH1578 lux ind	GDH-TPI inh	PrPC TRFRET	SARS 3CLpro inh
Cn1cnc2c1c(=O)n(Cc1cccc(Cl)c1)c(=O)n2C	1	-1	5	-13	-5
CCCCCNC(=O)C1C(=O)Nc2ccccc2C(=O)N1c1ccc(OC)cc1 (stereo not drawn)	/	/	/	-2	/
CSc1ccc(-c2cc(=O)c3ccccc3o2)cc1	+	-2	45*	9	2
Cc1cccc(OCC(=O)N2CCC3(CC2)CC(=O)c2ccccc2O3)c1	6	i	8	0	/
COc1cccc(CN(C(=O)COc2ccccc2[N+](=O)[O-])C2CCS(=O)(=O)C2)c1 (stereo not drawn)	4	i	1	/	8
CCOc1cc(S(=O)(=O)N2CCC(Cc3ccccc3)CC2)c(OCC)cc1-n1cnnn1	8	i	20	-1	-2
CCc1nnc(NC(=O)c2nc3nc(C)cc(C)n3n2)s1	-5	i	10	-2	2
N#CC(Cc1ccccc1OC(F)F)c1nc2ccccc2[nH]1 (stereo not drawn)	1	0	-4	4	4
CCOC(=O)CSc1nc2ccccc2n2c(C)nnc12	0	-1	10	-6	-1
Oc1c(Br)cc(/C=N/n2c(-c3ccccc3)n[nH]c2=S)cc1Br	-1	-1	31*	1	3
CC(=O)Nc1ccc(-c2ccnc3c2CC(C)(C(=O)NCc2ccc(N(C)C)cc2)O3)cc1 (stereo not drawn)	3	i	4	7	/
Cn1c(=O)c(=O)n(C)c2cc(S(=O)(=O)N3CCCCC3)ccc21	-1	-2	-3	-2	5
C/C(=N\NC(=O)c1ccccc1O)c1c(O)n(Cc2ccccc2)c(=O)[nH]c1=O	7	-5	47*	-2	7
COc1ccc(C(=O)N(CN2CCCC2=O)c2nccs2)cc1OC	-3	i	46*	-5	0
Cc1cc(C)n2nc3nc4c(cc3c2n1)CCCC4	+	-1	27	2	2
Cc1cnc(NC(=O)c2sc(Nc3ccccc3)nc2N)o1	-1	-1	31*	6	5
CCC(=O)Nc1cccc(-c2cc3ccccc3oc2=O)c1	1	0	23	-26	3
Nc1nonc1-n1nnc(C(=O)N/N=C/c2ccc(O)cc2)c1COc1ccc(F)cc1	-2	0	32*	6	8
O=C(c1ccco1)N(Cc1cc2ccccc2[nH]c1=O)CC1CCCO1 (stereo not drawn)	2	i	3	3	-3
N#CC(C#N)=C1C=CC=CN1/C(=C\c1ccco1)C(=O)c1ccc(Br)cc1	-1	0	37*	2	0
Cc1cccc(-c2cc3nc4c(c(N5CCCC(O)C5)n3n2)CCC4)c1 (stereo not drawn)	12	i	15	-5	2
Cc1cccn2c(=O)c3cc(C#N)c(=N)n(Cc4cccnc4)c3nc12	4	5	10	-8	-6
COc1ccc(/C=C\C(=O)c2c(O)ccc3c(C)cc(=O)oc23)cc1OC	5	i	52*	-9	4
COc1cc(C(=O)NC2CCCc3ccccc32)cc(OC)c1C (stereo not drawn)	8	0	5	-1	1
CCOCCCn1c(=NC(C)=O)c(C#N)cc2c(=O)n3ccccc3nc21	+	-1	24	-26	0
SMILES	Mtb FBA inh	BH1578 lux ind	GDH-TPI inh	PrPC TRFRET	SARS 3CLpro inh
CCCc1cc(Nc2ccccc2)n2ncnc2n1	1	1	-3	2	2
COc1cccc(/C=C/c2nc(C#N)c(NCC(C)C)o2)c1	+	0	27	12	1
N#Cc1nc(-c2cccs2)oc1NCc1ccc2c(c1)OCO2	112*	0	27	9	4
O=C(Oc1cc2oc(=O)cc(-c3ccccc3)c2cc1Cl)C1CCCCC1	32*	-1	16	-1	5
CC(C)(C)n1nnnc1C(c1cc2cc3c(cc2[nH]c1=O)OCCO3)N1CCSCC1 (stereo not drawn)	34*	2	12	-4	-5
Nc1ccc2c(C(F)(F)F)cc(=O)oc2c1	63*	-2	16	-7	-7
CC(=O)Nc1ccc(/C=N/Nc2nc3ccccc3[nH]2)cc1	-5	0	38*	-12	-1
Cn1c2ccccc2c(=O)c2ccc(C#CC3(O)CCCCC3)cc21	171*	i	12	-1	1
Cc1c(C(=O)Nc2ccc3c(c2)OCCO3)sc2ncnc(N3CCCCC3C)c12 (stereo not drawn)	1	i	31*	1	-2
S=c1nc(-c2ccccc2)n(Cc2ccco2)c2c1CCCC2	/	/	/	/	-1
O=C(N[C@@H]1CC[C@H]2SC[C@H](C(=O)O)N2C1=O)OCC1c2ccccc2-c2ccccc21	/	/	/	-4	/
O=c1cc(C(F)(F)F)[nH]c2c(C(F)(F)F)cccc12	+	-1	24	/	4
COC(=O)C(C)Oc1ccc2cc(-c3ccccc3)c(=O)oc2c1 (stereo not drawn)	+	0	17	3	1
Cc1ccc2nc(-c3ccccc3)cc(C(=O)N3CCN(S(=O)(=O)c4c(C)noc4C)CC3)c2c1	2	-1	7	7	/
CCN(CC)CCn1c(-c2ccccc2)nc(=S)c2c1CC(C)(C)OC2	-2	0	26	14	10
COc1ccc2c(c1)C1(Nc3ccccc3-c3nc4ccccc4n31)C(=O)N2 (stereo not drawn)	0	-1	8	0	-4
COc1ccc(CN2CN3Cc4cc(OC)ccc4C3CS2(=O)=O)cc1 (stereo not drawn)	/	/	/	-7	/
Cc1cc(-c2nc3ccccc3[nH]2)ccc1N	174*	0	9	8	-1
CCc1nnc(NC(=O)C2CCCN2C(=O)Nc2ccc(Cl)cc2)s1 (stereo not drawn)	1	0	-5	-3	4
C[C@@H]1CN([C@H](C)CO)S(=O)(=O)c2ccc(Br)cc2O[C@H]1CN(C)C(=O)Cc1ccccn1	-3	-1	2	-2	/
Cc1nc2c(C(=O)Nc3ccc(N4CCCC(O)C4)cc3)snc2c(=O)[nH]1 (stereo not drawn)	-2	-4	44*	-23	1
CC(Sc1nnc(-c2ccncc2)n1C)C(=O)Nc1nccs1 (stereo not drawn)	-2	0	-9	6	-2
Cc1cccc(-c2nnc(NC(=O)c3ccco3)s2)c1	2	i	34*	0	4
N=c1c(C(=O)NCC2CCCO2)cc2c(=O)n3ccccc3nc2n1C1CCCC1 (stereo not drawn)	+	0	-1	-42	6
Oc1ccc(C=NNC(=S)Nc2cccnc2)nc1	5	2	50*	-1	/
Cn1c(CCNC(=O)c2ccco2)nc2cc(NC(=O)C3CCCCC3)ccc21	2	-1	-2	1	-2
O=c1c2ccccc2nc(/C=C/c2ccccc2)n1CCCO	1	i	35*	-7	-5
CCOC(=O)C1C(=O)NC(C(=O)OCC)(C(=O)OCC)C1C(C)CC (stereo not drawn)	-4	i	-11	-2	/
